Only some compounds are listed: those with a hit (about 4.1% of all), similar ones and a draw of the others.
hgDAF-12 ag – agonists of H. glycines DAF-12 nuclear receptor; HEK293 GAL4-hgDAF12 UAS-luciferase reporter, agonist luminescence; normalized to butyrate control; activation, % at 6.8 µM; actives 1.8% (n = 370,000); AID 687014;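 active means activation above a cutoff set at the mean of all screened compounds plus 3 SD, cut at about 10% in these data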
ssDAF-12 act – activators of S. stercoralis DAF-12 nuclear receptor; actives 1% (n = 370,000); activation, % at 6.8 µM; HEK293 ssDAF-12/GRIP1 lit1-tk-luc reporter, luminescence; % of 3 µM dafachronic acid response;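 active means activation above the mean over all tested compounds plus 3 SD, cut at about 0.9% in these data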
DAX1 inh-1 – inhibitors of DAX1 repression of SF-1 activated StAR promoter | HEK293T StAR-luciferase reporter, SF-1/DAX-1 repression relief | inhibition, % at 6.8 µM | actives 1.1% (n = 370,000) | AID 652010;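 active means inhibition above the mean over all tested compounds plus 3 SD, cut at about 3.6% in these data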;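 further: higher inhibition means more luminescence from relief of DAX-1 repression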
hcDAF-12 act – activators of H. contortus DAF-12 nuclear receptor; actives 1.4% (n = 370,000); HEK293 hcDAF-12 lit1-tk-luc reporter, luminescence; 0% DMSO, 100% Δ7-dafachronic acid; AID 652067; activation, % at 6.8 µM;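 active means activation above the mean of all tested compounds plus 3 SD, cut at about 5.5% in these data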
DAX1 inh-2 – inhibits human nuclear receptor DAX1; P51843; HEK293 Gal4-DAX1 luciferase reporter, luminescence; inhibition, % at 6.75 µM; actives 0.99% (n = 340,000); AID 504766;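 active means inhibition above the mean over all tested compounds plus 3 SD, cut at about 4.2% in these data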;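 further: inhibition shows as a rise in luminescence from relieved DAX1 repression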
Target sequence (P51843 207-470 limits assumed): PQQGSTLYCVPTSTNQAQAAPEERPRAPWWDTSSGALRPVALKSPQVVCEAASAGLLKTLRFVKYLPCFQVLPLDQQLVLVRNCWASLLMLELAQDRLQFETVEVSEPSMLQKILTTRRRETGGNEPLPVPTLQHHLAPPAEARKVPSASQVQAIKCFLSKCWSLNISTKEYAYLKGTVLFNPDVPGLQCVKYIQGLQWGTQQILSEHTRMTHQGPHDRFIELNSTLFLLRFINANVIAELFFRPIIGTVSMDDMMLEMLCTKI
DAX1 conf – NR0B1 (human) inhibition, confirmation | shares compounds with DAX1 inh-1 | HEK293T StAR-promoter luciferase reporter, SF-1/DAX-1 repression | inhibition, % at 6.8 µM | actives 87% (n = 2,400);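 active means inhibition above the average of every tested compound plus 3 SD, cut at about 3.8% in these data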;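 further: active compounds raise luminescence by relieving repression of the StAR reporter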
SF1 mutant ctr – counter-screen for DAX1 inhibitors: nonselective inhibitors with SF-1 AF2 mutant. shares compounds with DAX1 inh-1. actives 78% (n = 2,400). AID 652136. inhibition, % at 6.8 µM. HEK293 StAR-luciferase, luminescence;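 active means inhibition above the mean of all tested compounds plus 3 SD, cut at about 3% in these data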
LXR ag – activates human LXR-beta, counter-screen for hcDAF-12 agonists | shares compounds with hcDAF-12 act | HEK293 Gal4-LXR tk-luc reporter, luminescence, 24 h; normalized: DMSO 0%, positive control 100% | activation, % at 6.8 µM | 3,400 tested, under 10 active | AID 743027;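 active means mean percent activation of the reporter above a cutoff set as the average over tested compounds plus their standard deviation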
hcDAF12 conf – hcDAF-12 agonism, confirmation assay; actives 61% (n = 3,400); shares compounds with hcDAF-12 act; HEK293 hcDAF-12 lit1-tk-luc reporter, luminescence; % of Δ7-dafachronic acid response; activation, % at 6.8 µM;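 active means mean activation across triplicate tests above the threshold derived from the earlier primary screen, cut at about 5.5% in these data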
hgDAF12 ag – hgDAF-12 agonism, confirmation assay; activation, % at 6.8 µM; actives 80% (n = 3,300); AID 743050; shares compounds with hgDAF-12 ag; HEK293 GAL4-hgDAF12 luciferase reporter, agonist mode; percent of butyrate response;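 active means mean activation over triplicate wells above the hit cutoff derived from the earlier primary screen, cut at about 11% in these data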
LXRb DAF12 ctr – counter-screen for DAF-12 agonists: agonists of human LXR-beta; shares compounds with hgDAF-12 ag; HEK293 Gal4-LXR luciferase reporter, 24 h; activation, % at 6.8 µM; 3,300 tested, under 10 active; AID 743051;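 active means mean activation of the triplicate above a set limit carried over from the primary screen, none filed active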
Numbers stand for hits; 0 = inactive; - = not tested or not shown.

SMILES | hgDAF-12 ag | ssDAF-12 act | DAX1 inh-1 | hcDAF-12 act | DAX1 inh-2 | DAX1 conf | SF1 mutant ctr | hgDAF12 ag | LXRb DAF12 ctr | others
O=C1c2ccccc2NC(c2ccc(Cl)cc2Cl)N1O (stereo unspecified) | 0 | 0 | 0 | 0 | 0 | - | - | - | -
c1ccc(CSc2ncnc3c2ncn3C2CCCCO2)cc1 (stereo unspecified) | 14 | 0 | 5.1 | 0 | 0 | 6.3 | 3.5 | 12 | 0
CC1CCN(C(=O)c2ccc(-c3ccccc3Cl)o2)CC1 | 16.1 | 0 | 16.8 | 0 | 0 | 13.8 | 8.6 | 13.1 | 0
Cc1ccc(Cn2cc(CN3[C@@H](CC(C)C)COc4cc(Br)ccc4S3(=O)=O)nn2)cc1 | 0 | 0 | 0 | 0 | - | - | - | - | -
Nc1c(C(=O)Nc2ccc3c(c2)OCCO3)nnn1Cc1ccc(Br)cc1 | 22 | 1.3 | 8.1 | 9.4 | 0 | 12 | 8.6 | 22 | 0 | LXR ag=0;hcDAF12 conf=6.7
CC1(C)CC(=O)C2=C(C1)OC(N)=C(C#N)[C@@]21C(=O)N(CC(N)=O)c2ccccc21 | 0 | 0 | 0 | 0 | 0 | - | - | - | -
CN(C)c1ccc(C=C2C(=O)OC(C)(C)OC2=O)cc1 | 0 | 0 | 0 | 0 | 0 | - | - | - | -
CCC[C@H]1[C@@H](OC(=O)NC2CCC2)CC[C@@]23CCCN2C(=O)CCC[C@@H]13 | 0 | 0 | - | 0 | - | - | - | - | -
O=C(Cc1ccccc1)Nc1ccc(N2CCCCC2)cc1 | 25 | 1.7 | 5.1 | 0 | 0 | 14 | 7.3 | 18 | 0
Cc1ccn2c(Cc3ccccc3)c(-c3ccc(F)cc3)nc2c1 | 16 | 0 | 5.9 | 0 | 0 | 0 | 0 | 11 | 0
O=C(c1cc(-c2ccccc2)on1)N1CCCC1 | 14 | 1.3 | 6.1 | 0 | 0 | 11 | 4.5 | 15 | 0
CC(=O)c1cccc(Nc2ccc(Br)cc2)c1 | 14 | 0 | 9.7 | 0 | - | 12 | 6.3 | 0 | 0
COc1ccccc1OCCNC(=O)c1ccc2c(c1)OCCO2 | 16.8 | 0 | 7.8 | 0 | 0 | 8.9 | 6.0 | 14.1 | 0
COc1ccc(CNC(=O)CN(c2cccc(OC)c2)S(C)(=O)=O)cc1 | 0 | 0 | 0 | 0 | 0 | - | - | - | -
Cc1cc(-c2nc3cc(F)ccc3s2)ccc1N | 20 | 3.7 | 7.0 | 18 | 0 | 8.4 | 4.5 | 24 | 0 | LXR ag=0;hcDAF12 conf=17
CCc1ccc(NCc2nc3ccccc3c(=O)[nH]2)cc1 | 15.1 | 2.4 | 5.1 | 11.0 | 0 | 14.3 | 9.3 | - | - | LXR ag=0;hcDAF12 conf=7.6
COC(=O)[C@]12C[C@H](CC(=O)NCc3cccc4ccccc34)C(=O)N(Cc3cccc4ccccc34)C1=C[C@H](C1CCCC1)O[C@@H]2C | 0 | 0 | 0 | 0 | - | - | - | - | -
OC[C@H]1O[C@@H](c2nc(-c3nc(-c4ccc(F)cc4)no3)cs2)[C@H](O)[C@@H]1O | 13 | 0 | 9.8 | 0 | - | 13 | 7.2 | 16 | 0
Fc1ccc2nc(-c3ccc(CN4CCC5(CC4)CNc4ccccc45)cc3)c(-c3ccccc3)nc2c1 | 0 | 0 | 0 | 0 | - | - | - | - | -
N[C@H](C(=O)N1CCC[C@@H]1C(=O)N1CCC2CCN(S(=O)(=O)c3ccccc3)CC21)c1ccccc1 (stereo partly specified) | 0 | 0 | 0 | 0 | - | - | - | - | -
CCOC(=O)c1c(N)sc(C(=O)Nc2ccccc2F)c1C | 19.4 | 0 | 9.3 | 6.7 | 4.4 | 14.1 | 7.1 | 18.6 | 0 | LXR ag=0;hcDAF12 conf=8.5
O=C(NCCCc1ccccc1)[C@H](CO)NC1(C(=O)NCCc2c[nH]c3ccccc23)CCCCC1 | 0 | 0 | - | 0 | - | - | - | - | -

High-throughput results from PubChem.
